Source: ChEMBL document CHEMBL3433997, “St. Jude Leishmania screening dataset” (2016)
Values joined by “and” are separate entries in the source; they are usually repeats but may differ in a detail not shown here. Equal values may be shown once.

Legend:
Type in all cases: functional
[1] = molecular target: Solute carrier family 2, facilitated glucose transporter member 1 (Homo sapiens) (UniProt P11166); test: ST_JUDE_LEISH: Cytotoxicity at 2uM final concentration against transgenic Leishmania Mexicana promastigotes LmGLUT1 that are glucose transport deficient and complemented with the human glucose transporter GLUT1. Activity is measured by DNA content using SYBR green in vitro
[2] = molecular target: Hexose transporter 1 (Plasmodium falciparum) (UniProt O97467); test: ST_JUDE_LEISH: Cytotoxicity at 2uM final concentration against transgenic Leishmania Mexicana promastigotes LmPfHT that are glucose transport deficient and complemented with the Plasmodium falciparum hexose transporter. Activity is measured by DNA content using SYBR green in vitro
[3] = molecular target: Glucose transporter (Leishmania mexicana) (UniProt O61059); test: ST_JUDE_LEISH: Cytotoxicity at 2uM final concentration against transgenic Leishmania Mexicana promastigotes LmGT2 that are glucose transport deficient and complemented with the L. Mexicana glucose transporter 2. Activity is measured by DNA content using SYBR green in vitro

Chain of Solute carrier family 2, facilitated glucose transporter member 1 (Homo sapiens) (P11166 whole entry): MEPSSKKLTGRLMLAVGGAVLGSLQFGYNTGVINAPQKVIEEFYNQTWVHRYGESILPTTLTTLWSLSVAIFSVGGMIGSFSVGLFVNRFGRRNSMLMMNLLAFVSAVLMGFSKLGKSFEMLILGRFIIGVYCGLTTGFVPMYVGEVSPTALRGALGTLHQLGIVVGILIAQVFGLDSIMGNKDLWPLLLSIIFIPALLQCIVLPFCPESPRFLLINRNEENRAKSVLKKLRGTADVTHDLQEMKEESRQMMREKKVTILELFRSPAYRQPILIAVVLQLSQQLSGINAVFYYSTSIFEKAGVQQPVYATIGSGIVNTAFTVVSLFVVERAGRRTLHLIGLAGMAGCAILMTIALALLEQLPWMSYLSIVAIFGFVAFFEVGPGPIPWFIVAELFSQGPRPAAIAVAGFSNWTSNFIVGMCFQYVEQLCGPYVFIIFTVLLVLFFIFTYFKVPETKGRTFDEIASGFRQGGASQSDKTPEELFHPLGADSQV

Row | Structure (SMILES) | inhibition [1] | inhibition [2] | inhibition [3]
1 | O=C(/C=C/c1cc(C(F)(F)F)ccc1F)NC1CCC(CN2CCC(c3c[nH]c4ccccc34)CC2)CC1 (stereo not drawn) | 6.52% | 5.67% | 6.74%
2 | O=C(NC1CCC(CN2CCC(c3c[nH]c4ccccc34)CC2)CC1)c1cnn(-c2ccccc2)c1-c1ccccc1Cl (stereo not drawn) | 4.74% | 10.3% | 3.95%
3 | OC(CNC1CCCCC1)c1ccc(Cl)c(Cl)c1 (stereo not drawn) | -1.03% | -0.96% | -0.95%
4 | Cc1ccc(CC(C)NCC(O)c2cccc(C(F)(F)F)c2)c(C)c1 (stereo not drawn) | 1.64% | 0.6% | 0.75%
5 | COc1ccc(CN(C2CC2)C(C)C(=O)c2[nH]c(C)c(C(C)=O)c2C)cc1 (stereo not drawn) | -1.09% | 1.96% | -1.15%
6 | CC(C)CNCc1cccc(-c2cccc(CN(C(=O)Nc3ccccc3)C3CCN(Cc4ccccc4)CC3)c2)c1 | 1.9% | 1.81% | 5.06%
7 | CC(C)(C)c1ccc(Cn2nc(C(=O)N3CCN(C(=O)C4CCCO4)CC3)c3ccccc32)cc1 (stereo not drawn) | 0.73% | 0.1% | -3.52%
8 | CCCCOC(C(=O)OCC1CCCN1C)(c1ccccc1)c1ccccc1 (stereo not drawn) | -0.11% | 1.91% | 2.05%
9 | CCCCC/C=C/C(=O)NC1CCC(CN2CCC(c3c[nH]c4ccccc34)CC2)CC1 (stereo not drawn) | 2.84% | 2.43% | 4.05%
10 | CCCCCCCn1c(=O)c(C(=O)Nc2c(C)cccc2C)c(O)c2ccccc21 | 2.89% | 1.98% | 3.35%
11 | CCCCCSc1cc(O)c(C(CNC)C(C)C)cc1OC (stereo not drawn) | 1.1% | -1.89% | -2.39%
12 | Cn1nc(-c2ccc(S(=O)(=O)NC3CCC(CN4CCC(c5c[nH]c6ccccc56)CC4)CC3)s2)cc1C(F)(F)F (stereo not drawn) | 5.26% and 1.76% | 4.54% and 4.39% | 1.24% and 0.16%
13 | NC(=O)c1ccc2[nH]cc(C3CCN(CC4CCC(NC(=O)/C=C/c5ccc(Cl)c(Cl)c5)CC4)CC3)c2c1 (stereo not drawn) | -3.07% and 2.76% | -1.26% and 2.22% | 0.5% and 1.58%
14 | CCCCCc1cc(O)c2c(c1)OC(C)(C)CC2C1=CCN(Cc2cccnc2)CC1 (stereo not drawn) | -0.46% | 1.05% | 0.25%
15 | Brc1cnc(NC2=NCCN2)c(Br)c1 | 2.63% | 3.41% | 3.27%
16 | O=C(/C=C/c1ccc(Cl)c(Cl)c1)N1CCC(CN2CCC(c3c(-c4ccc(F)cc4)[nH]c4ccccc34)CC2)CC1 | 0.15% | -1.9% | -4.69%
17 | Cc1cc(-c2ncc[nH]2)ccc1-c1ccc(C(=O)N2CCc3cc4c(cc32)C2(CCN(C)CC2)CO4)cc1 | -2.79% | 1.74% | -0.2%
18 | CC(=O)N(Cc1cccc(-c2cccc(CNCCc3ccccc3)c2)c1)C1CCN(Cc2ccccc2)CC1 | -0.27% | 1.94% | 4.41%
19 | COc1cc(C=CC(=O)N2CCC(CN3CCC(c4c[nH]c5ccccc45)CC3)CC2)cc(OC)c1 | 2.61% | 0.72% | -2.69%
20 | CC(Cc1ccc(C(C)(C)C)cc1)NCC(O)c1ccccc1 (stereo not drawn) | 2.91% | -0.46% | 0.43%
21 | COc1cccc(/C=C/C(=O)NC2CCC(CN3CCC(c4c[nH]c5ccccc45)CC3)CC2)c1 (stereo not drawn) | 2.16% and -1.74% | -0.63% and -2.74% | 3.07% and -2.7%
22 | O=C(/C=C/C=C/c1ccccc1)NC1CCC(CN2CCC(c3c[nH]c4ccccc34)CC2)CC1 (stereo not drawn) | 2.53% | 0.67% | 2.81%
23 | Cc1nc(-c2ccc(-c3ccc(C(=O)Nc4ccc5c(c4)C4(CCNCC4)CO5)cc3)c(C)c2)no1 | 2.05% | 5.12% | 1.93%
24 | CCOC(C(=O)OCC1CCCN1C)(c1ccccc1)c1ccccc1 (stereo not drawn) | 1.35% | -0.09% | 0.01%

Row | Structure (SMILES) | inhibition [1] | inhibition [2] | inhibition [3]
25 | O=C(C=Cc1ccc(Br)cc1)NC1CCC(CN2CCC(c3c[nH]c4ccccc34)CC2)CC1 (stereo not drawn) | 2.45% | 2.86% | 4.98%
26 | Cc1[nH]c2ccccc2c1C1=CCN(CCCCC23CCCc4cccc(c42)NC3=O)CC1 (stereo not drawn) | 2.64% | 2.98% | 2.47%
27 | CC(Cc1ccc(OCCCCOc2ccccc2)cc1)NCCc1ccccc1Cl (stereo not drawn) | 15% | 19.8% | 7.82%
28 | COCCNCc1cccc(-c2ccc(CN(C(=O)Nc3ccccc3)C3CCN(Cc4ccccc4)CC3)cc2)c1 | 2.81% | 0.8% | 2.73%
29 | O=C(NC1CCC(CN2CCC(c3c[nH]c4ccccc34)CC2)CC1)[C@H]1Cc2ccccc2CN1 (stereo partly drawn) | 1.47% | 2.41% | 4.44%
30 | CCC1CN2CCc3cc(OC)c(OC)cc3C2CC1CC1NCCc2cc(OC)c(OC)cc21 (stereo not drawn) | 96.6% | 96% | 93.1%
31 | CCCc1cc([C@@H](O)[C@@H]2C[C@@H]3CCN2C[C@@H]3CC)c2ccccc2n1 | -0.67% | 3.99% | 0.11%
32 | CC[C@H]1CN2CC[C@H]1C[C@@H]2[C@@H](O)c1ccnc2ccccc12 | -0.01% | 0.66% | -1.98%
33 | CC[C@H]1CN2CC[C@H]1C[C@H]2[C@H](O)c1cc(N2CCCC2)nc2ccc(OC)cc12 | -0.2% | -1.79% | 0.03%
34 | COc1cccc(CCNC(C)Cc2ccc(OCCCCOc3ccccc3)cc2)c1 (stereo not drawn) | 95% | 96.3% | 101%
35 | CC(Cc1ccc(OCc2ccc(CCN(C)C)cc2)cc1)NCCc1cccc(Cl)c1 (stereo not drawn) | 1.8% | 0.77% | -2.69%
36 | COC(=O)c1ccc(CC(C)NCC(O)c2cccc3ccccc23)cc1 (stereo not drawn) | 4.9% | 3.26% | 2.22%
37 | CC(Cc1ccc(OCCOc2ccccc2)cc1)NCC(O)c1cccc(C(F)(F)F)c1 (stereo not drawn) | 1.79% | 3.83% | 4.17%
38 | COc1ccc(C[C@@H](C)NC[C@H](O)c2cccc(Cl)c2)cc1F | 0.83% and 1.3% | 3.32% and 5.02% | 0.88% and 0.58%
39 | O=C(/C=C/c1ccc(Cl)c(Cl)c1)NC1CCC(CN2CCC(c3c[nH]c4ccccc34)C(O)C2)CC1 (stereo not drawn) | 5.68% | 3.72% | 4.19%
40 | COc1cc(C=CC(=O)N2CCC(CN3CCC(c4c[nH]c5ccccc45)CC3)CC2)ccc1O | 8.46% | 6.19% | 6.97%
41 | COc1cccc(O)c1CNCC(O)c1cccc(C(F)(F)F)c1 (stereo not drawn) | 0.43% | 0.5% | 0.29%
42 | Cc1[nH]c2ccc(O)cc2c1C1CCN(CC2CCN(C(=O)/C=C/c3ccc(Cl)c(Cl)c3)CC2)CC1 | 0.92% | 0.19% | -0.96%
43 | CC(Cc1ccc(Oc2ccc(Cl)cc2)cc1)NCC(O)c1cccc(Cl)c1 (stereo not drawn) | -2.67% | -2.38% | -1.74%
44 | CCCCCCCc1cc(O)c2c3c(c(=O)oc2c1)CN(C)CC3 | 10.7% | 11.3% | 10.7%
45 | CCN(Cc1ccccc1)CC(O)c1ccc(Cl)c(Cl)c1 (stereo not drawn) | 0.91% | 0.62% | 1.21%
46 | c1ccc(C(OCCC2CCN(Cc3cccc4cccnc34)CC2)c2ccccc2)cc1 | 9.36% | 8.53% | 5.64%
47 | COc1ccc2[nH]cc(C3CCN(Cc4ccc(NC(=O)c5ccc(-c6ccccc6)cc5)cc4)CC3)c2c1 | 3.87% | 2.27% | 3.28%
48 | CCC1(C)CC(CCNCc2ccccc2O)(c2ccc(C)cc2)CCO1 (stereo not drawn) | -0.22% | -2.9% | -0.15%

Row | Structure (SMILES) | inhibition [1] | inhibition [2] | inhibition [3]
49 | CC[C@H]1CN2CC[C@H]1C[C@H]2[C@H](O)c1cc(-c2cccc(Cl)c2)nc2ccc(OC)cc12 | 9.7% | 9.03% | 10.7%
50 | C=C[C@H]1CN2CC[C@@H]1C[C@H]2[C@H](O)c1cc(-c2ccc(F)cc2)nc2ccc(OC)cc12 | 6.56% | 4.6% | 3.68%
51 | O=C(C=Cc1ccc(F)c(Br)c1)N1CCC(CN2CCC(c3c[nH]c4ccccc34)CC2)CC1 | 17.6% | 15.9% | 13.1%
52 | COc1ccc(C(=O)C2CC2CN2CC=C(c3c[nH]c4ccc(OC)nc34)CC2)cc1 (stereo not drawn) | 1.91% | -1.74% | 2.37%
53 | O=C(O)c1ccc2nc(-c3ccc(-c4ccccc4)cc3)n(C3CCN(Cc4ccc(-c5ncc[nH]5)cc4)CC3)c2c1 | 9.41% | 8.89% | 8.84%
54 | Cc1[nH]c2ccccc2c1C1=CCN(CCN2CCOc3c(Br)cccc3C2=O)CC1 | 1.66% | 1.57% | 1.55%
55 | CN1C(=O)OC[C@@H]1Cc1ccc2[nH]cc(C3=CCN(Cc4ccccc4)CC3)c2c1 | 2.44% | 7.87% | -0.74%
56 | Cc1nc2ccccc2n1C1CC2CCC(C1)N2Cc1nccn1-c1ccccc1 (stereo not drawn) | 0.86% | 3.24% | 2.15%
57 | Cc1ccc(/C=C/C(=O)NC2CCC(CN3CCC(c4c[nH]c5ccccc45)CC3)CC2)cc1C (stereo not drawn) | 3.87% and 0.74% | 3.35% and 0.58% | -0.3% and -2.39%
58 | CC[C@@]1(O)C(=O)OCc2c1cc1n(c2=O)Cc2c-1nc1cc3c(cc1c2CN1CCOCC1)OCO3 | 51.3% | 76.7% | 71.6%
59 | CCOc1ccc(Br)cc1/C=C/C(=O)Nc1ccc2c(c1)C1CCC2N1C (stereo not drawn) | 2.58% | 0.43% | 3.45%
60 | COc1ccc(C2CNCc3c2cc(OC)c(OC)c3Cl)cc1 (stereo not drawn) | 4.33% | 4.69% | -0.73%
61 | CCN(CC)CCN1C(=O)C(O)(c2ccccc2Cl)c2c1cc(C(N)=O)cc2C(F)(F)F (stereo not drawn) | 3.25% | 2.29% | 2.69%
62 | COC(=O)/C=C/c1ccc(CC(C)NCC(O)c2cccc(Cl)c2)cc1 (stereo not drawn) | -0.32% | -0.19% | -0.96%
63 | O=C(NC1CCC(CN2CCC(c3c[nH]c4ccccc34)CC2)CC1)c1cc(-c2ccc(F)cc2F)ccc1O (stereo not drawn) | 0.76% | 0.13% | 0.42%
64 | Cc1[nH]c2ccc(NS(C)(=O)=O)cc2c1C1CCN(CC2CCN(C(=O)/C=C/c3ccc(Cl)c(Cl)c3)CC2)CC1 | -0.42% | 1.08% | -0.21%
65 | Oc1ccccc1CNCC(O)c1cccc(C(F)(F)F)c1 (stereo not drawn) | -0.54% | -1.26% | -1.55%
66 | O=C(/C=C/c1cccc(F)c1)NC1CCC(CN2CCC(c3c[nH]c4ccccc34)CC2)CC1 (stereo not drawn) | 2.52% and 1.33% | -0.05% and 2.1% | -1.71% and 2.77%
67 | S=C(NCCc1ccc(Cl)cc1)N1CCC(CN2CCC(c3c[nH]c4ccccc34)CC2)CC1 | 3.04% | 1.73% | 1.67%
68 | CC[C@H]1CN2CC[C@H]1C[C@H]2[C@H](O)c1ccnc2ccc(OC)cc12 | -0.16% | 0.87% | 0.32%
69 | CNCCCCCCOc1ccc(CC(C)NCC(O)c2cccc(C(F)(F)F)c2)cc1 (stereo not drawn) | 18.4% | 2.66% | 1.22%
70 | C#CCN1CCC2=C(C1)c1c(O)cc(C(C)C(C)CCc3ccc(F)cc3)cc1OC2(C)C (stereo not drawn) | 0.45% | -1.07% | -1.42%
71 | Cc1cc(C2CCCCN2C)ccc1-c1ccc(C(=O)N2CCc3cc4c(cc32)C2(CCN(C)CC2)CO4)cc1 (stereo not drawn) | 3.41% | 0.31% | 1.11%
